Bioassay records from PubChem BioAssay.
A selection: hits, their analogues and other compounds. The true share with any hit is near 3.2%.
GLP1R ag – qHTS of GLP-1 Receptor Agonists. Glucagon-like peptide 1 receptor (Homo sapiens), P43220. HEK293 GLP-1R CRE-luciferase, luminescence, 4-6 h; cells express a hypersensitive GLP-1R form. Potency, µM (series often up to 45.6 µM), hits mostly activators. 380,000 compounds, 0.007% hits. AID 624172, 2012
Target sequence (P43220 whole entry, looked up): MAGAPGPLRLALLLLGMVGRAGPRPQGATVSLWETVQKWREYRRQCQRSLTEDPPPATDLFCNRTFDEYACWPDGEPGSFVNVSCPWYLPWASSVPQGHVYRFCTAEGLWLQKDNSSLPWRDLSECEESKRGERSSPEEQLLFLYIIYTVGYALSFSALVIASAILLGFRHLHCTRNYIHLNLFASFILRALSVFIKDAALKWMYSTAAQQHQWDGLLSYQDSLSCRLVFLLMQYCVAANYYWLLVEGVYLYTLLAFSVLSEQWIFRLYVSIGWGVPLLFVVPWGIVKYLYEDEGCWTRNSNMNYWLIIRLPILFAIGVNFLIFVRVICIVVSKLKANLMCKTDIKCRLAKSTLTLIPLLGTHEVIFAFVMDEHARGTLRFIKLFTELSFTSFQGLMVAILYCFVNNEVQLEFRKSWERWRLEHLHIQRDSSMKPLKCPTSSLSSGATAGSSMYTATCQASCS
ClpP mod – qHTS Assay for Activators of ClpP. Potency, µM (doses to about 57.5 µM). 340,000 compounds, 1.9% hits. purified B. subtilis ClpP, FRET peptide cleavage, 20 min. ATP-dependent Clp protease proteolytic subunit (Bacillus subtilis (strain 168)), P80244. AID 651965, 2013; active = well fitted falling curve with a large enough effect; inconclusive = small, poorly fitted or top-dose-only effect; inactive = no such curve, though single readings can be large or run the other way; also: the source files actives as falling curves though it sought activators and does not explain the sign; nearly all actives have a fitted effect of over 65% in size
Target sequence (P80244 whole entry, looked up): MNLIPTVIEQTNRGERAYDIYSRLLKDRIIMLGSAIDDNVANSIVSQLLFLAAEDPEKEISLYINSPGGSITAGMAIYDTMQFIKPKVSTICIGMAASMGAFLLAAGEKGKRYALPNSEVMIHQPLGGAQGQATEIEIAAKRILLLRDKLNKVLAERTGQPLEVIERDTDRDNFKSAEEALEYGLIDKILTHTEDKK
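Purified B. subtilis ClpP, 10 microg/mL final in Tris/HCl pH8 with KCl, BSA, glycerol and Tween-20, cleaved an Abz/nitrotyrosine-quenched decapeptide. Fluorescence (ex 320, em 430) was read at 0 and 20 min at room temperature. Delta was normalized to 5.8 microM ADEP and DMSO/no-enzyme controls.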
GLP-1R inv ag – qHTS of GLP-1 Receptor Inverse Agonists (Inhibition Mode) | Glucagon-like peptide 1 receptor (Homo sapiens), P43220 | HEK293 GLP-1R CRE-luciferase, luminescence, 24 h; GLP-1R form is constitutively active | Potency, µM (doses to about 38.3 µM), usual class: inhibitors | 410,000 compounds, 1.6% hits | AID 624417, 2012; also: nearly all actives have a fitted effect of over 55% in size
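Assay principle: reduced luminescence from a cAMP-responsive reporter in HEK293 cells co-expressing a constitutively active GLP-1R. Conditions: 24 hr compound incubation, 37 deg C, 5% CO2.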
GLP1R cytotox – qHTS of GLP-1 Receptor Inverse Agonists: Cytotox Screen; HEK293 cAMP-luciferase reporter cells, luminescence, 24 h; Potency, µM (highest dose often 38.3 µM), actives largely listed as inhibitors; 410,000 compounds, 0.13% hits; AID 624418, 2012;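 also: loss of luciferase light is scored as toxicity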
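Compound-treated cells are incubated 24 hr at 37 deg C under 5% CO2 after a 12 hour attachment period, then luciferase detection reagent is added and luminescence is measured following 12 min at room temperature; lowered signal indicates toxicity.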
Large screens that a line does not name were inactive; ! = not active in a repeat. Unless noted, calls follow the shape of the dose curve; as a rule, active = well fitted curve in the direction sought with a large enough effect; inconclusive = small, poorly fitted or top-dose-only effect, or another doubt; inactive = no such curve, though single readings can be large; an effect the other way counts as inactive or inconclusive.

CCOC(=O)c1nc(N)c(C(=O)OCC)[nH]1	ClpP mod 14µM
O=C(NCc1ccccc1)c1cccc(COc2cccc(Cl)c2)c1	GLP-1R inv ag 7.9µM
CC(C)(C)c1ccc(/C=C/C(=O)N2CCOCC2)cc1	ClpP mod 22µM
Cc1ccc(O)c(CO)n1	none (no result: ClpP mod)
COc1ccc(C(=O)N2CCC(C(=O)Nc3ccccc3Cl)CC2)cc1	none (no result: GLP1R ag)
Cc1noc(Cn2c(=O)c3ccccc3n(CC(=O)Nc3ccc(Cl)cc3)c2=O)n1	none (no result: GLP1R ag)
CCOC(=O)C1CCN(S(=O)(=O)c2cc(-c3cc(C)no3)ccc2OC)CC1	none (no result: GLP1R ag)
O=C(NCCCN1CCOCC1)c1ccc2c(c1)N(Cc1ccccc1)C(=O)c1ccccc1S2	GLP-1R inv ag inconclusive
Cc1ccc(-c2cc(C(=O)N3CCOCC3)no2)cc1	GLP-1R inv ag 3.2µM (no result: ClpP mod)
CCc1ccc(Nc2cc(C(=O)NCCCN(C)c3ccccc3)c3ccccc3n2)cc1	none (no result: GLP1R ag)
COc1ccc(OC)c(NC(=O)Cn2cnc3ccc(S(=O)(=O)N4CCC(C)CC4)cc3c2=O)c1	none
Cc1nc(N2CCOCC2)c2c(C(=O)N3CCN(c4cccc(C)c4C)CC3)c(C)oc2n1	none (no result: GLP1R ag)
COc1cc(NC(=O)CC(c2cccs2)N2Cc3ccccc3C2=O)cc(OC)c1OC (stereo not drawn)	none
CCN(CC)CC#CCC(O)(c1ccccc1)c1ccc(Br)cc1 (stereo not drawn)	GLP-1R inv ag 10µM
COc1ccc(Cn2c(SCc3ccc(C(=O)NCc4ccc(C)cc4)cc3)nc3cccnc32)cc1	ClpP mod 32µM (no result: GLP1R ag)
CCOC(=O)c1cccc(NS(=O)(=O)c2cc(Br)cc3c2N(C(=O)C2CC2)CC3)c1	none
CC1(Cc2ccc(C(F)(F)F)o2)C(=O)Nc2ccc(-c3cccc(C(F)(F)F)c3)cc21 (stereo not drawn)	GLP-1R inv ag 10µM, GLP1R cytotox inconclusive
CCN1CCN(c2ncc3c(n2)CCN(Cc2cc(Br)cs2)C3)CC1	GLP-1R inv ag 4.5µM (no result: GLP1R ag)
Cc1ccc(-n2c(CCC(=O)O)ccc2-c2cccs2)cc1C	ClpP mod 11.2µM!
CCOc1ccc(OCCC(=O)NNC(=O)c2ccncc2)cc1	ClpP mod 7.94µM
CCc1ccccc1NC(=O)CSc1nccn1C	none
Cc1ccc(-c2nnc(CSc3nnc(COc4ccccc4)n3-c3ccccc3)o2)cc1	GLP-1R inv ag 10µM
COc1ccc(-c2csc(N(CCCN(C)C)C(=O)c3ccc(C)cc3)n2)cc1	GLP-1R inv ag 3.98µM (no result: ClpP mod)
O=C(CN1C(=O)COc2ccc(S(=O)(=O)N3CCCCCC3)cc21)NCc1ccc(Cl)cc1	GLP-1R inv ag inconclusive (no result: GLP1R ag)
O=C1CC(N(CCc2ccccc2)C(=S)Nc2ccccc2)C(=O)N1c1ccccc1 (stereo not drawn)	GLP-1R inv ag inconclusive
COc1cccc2c1C(=O)c1c(O)c3c(c(O)c1C2=O)C[C@@](O)(C(=O)CO)C[C@@H]3OC1CC(N)C(O)C(C)O1 (stereo partly drawn)	GLP-1R inv ag 4.5µM, GLP1R cytotox inconclusive
CCOc1ccc(C(=O)Nc2cccc(NC(=O)c3ccco3)c2)cc1Cl	none (no result: GLP1R ag)
Cc1cc(C)c(C)c(S(=O)(=O)NCC(=O)NCC2CCCCC2)c1C	GLP-1R inv ag 6.3µM (no result: ClpP mod)
CN1CCN(c2ncc3c(n2)CCN(Cc2ccc(Br)s2)C3)CC1	GLP-1R inv ag 3.2µM (no result: GLP1R ag)
COc1ccc(/C=C(\C#N)C(=O)N2CCOCC2)cc1Br	ClpP mod 25µM
COc1cccc(OC)c1-c1cc(CCCc2cc(-c3c(OC)cccc3OC)nc3ccccc23)c2ccccc2n1	none (no result: GLP1R ag, GLP-1R inv ag, GLP1R cytotox)
O=C(NNc1ccc([N+](=O)[O-])cc1)c1ccccc1F	GLP-1R inv ag inconclusive, GLP1R cytotox inconclusive (no result: ClpP mod)
CC(C)c1ccc(C(=O)CN2C(=O)NC3(CCc4ccccc43)C2=O)cc1 (stereo not drawn)	GLP-1R inv ag 2.5µM
C=CCN(CC=C)C(=S)NC(=O)c1ccc(OC)cc1	GLP-1R inv ag inconclusive, GLP1R cytotox 0.63µM
Cc1ccc(CNC(=O)c2ccc(Cl)c(S(=O)(=O)N3CCCCC3)c2)cc1	GLP-1R inv ag 10µM
O=C(NCc1ccc(Cl)cc1Cl)C1CCN(S(=O)(=O)c2ccc3c(c2)OCCCO3)CC1	GLP-1R inv ag 7.9µM
C(=N\n1cnnc1)/c1nc2ccccc2[nH]1	ClpP mod 16µM
Cc1ccsc1C1NC(=O)c2ccccc2N1 (stereo not drawn)	ClpP mod 16µM
CC(C)(C)c1ccc(CN(Cc2ccccc2)C(c2ccccn2)c2nnnn2C(C)(C)C)cc1 (stereo not drawn)	GLP-1R inv ag 3.2µM
CCOC(=O)c1[nH]c2ccc(OC)cc2c1NC(=O)CCN1CCC(C)CC1	ClpP mod 28µM
COC(=O)c1scc(-c2ccc(C)cc2)c1S(=O)(=O)Nc1cc(OC)c(OC)c(OC)c1	none (no result: GLP1R ag)
O=C(c1ccc2c(c1)OCO2)N1CCC2(CC1)Oc1ccc(Cl)cc1C(=O)C21CC(c2ccccc2)=NO1 (stereo not drawn)	GLP1R cytotox 4.5µM
COc1ccc(CNC(=O)CSc2n[nH]c(-c3ccc(OC)cc3)n2)cc1	GLP-1R inv ag inconclusive, GLP1R cytotox inconclusive (no result: GLP1R ag)
Cc1ccc(Cn2c(CCNc3nc(-c4ccc(Cl)c([N+](=O)[O-])c4)cs3)nc3cc(Cl)c(Cl)cc32)cc1	GLP-1R inv ag inconclusive
COC(=O)C(CC(C)C)Oc1ccc2c(C)cc(=O)oc2c1 (stereo not drawn)	ClpP mod 15.8µM
O=C(COc1ccc(Br)cc1Cl)NC1CCCCC1	none
O=C(NCCc1ccccc1)C(=O)NCC(c1cccnc1)N1CCN(c2ccccc2)CC1 (stereo not drawn)	none (no result: GLP1R ag)
CCOc1cc(CNCCSc2nnnn2C)cc(Br)c1OCc1ccccc1F	GLP-1R inv ag inconclusive
CCCCCCCCN1C(=O)[C@H](CC(=O)NCc2cccc(C(F)(F)F)c2)C[C@@]2(C(=O)OCC)CCC=C12	GLP-1R inv ag inconclusive (no result: GLP1R ag)
COc1ccc(S(=O)(=O)N2CCC[C@H]2C(=O)NC2=NCCS2)cc1	none
FC(F)(F)c1cccc(CNc2ncccc2-c2nc3cc(Cl)ccc3o2)c1	ClpP mod 32µM
COc1ccc2cc(C(c3nnnn3CC3CCCO3)N3CCOCC3)c(=O)[nH]c2c1 (stereo not drawn)	ClpP mod 25.1µM
Cc1nc2nc(SCC(=O)NCCCN3CCCC3)nn2c(C)c1Cc1ccccc1Cl	GLP-1R inv ag 6.3µM (no result: ClpP mod)
COc1cccc(C(=O)C2CCCN(Cc3cn[nH]c3C3CCCCC3)C2)c1 (stereo not drawn)	GLP-1R inv ag 10µM (no result: ClpP mod)
Cc1cc(C)c2nc(N(CCCN(C)C)C(=O)c3ccc(S(=O)(=O)N4CCCCCC4)cc3)sc2c1	GLP-1R inv ag 13µM, GLP1R cytotox inconclusive
Cc1ccc(NC(=O)C2CCN(S(=O)(=O)c3c(C)noc3C)CC2)c(C)c1	none
CCOc1cc(CNC(=O)c2ccc3nc(CCc4ccccc4)oc3c2)ccc1OC	none (no result: GLP1R ag)
O=C(NCCc1ccccc1)c1ccc2nc3cc(Cl)ccc3c(=O)n2c1	none
O=C(NCCCCc1ccccc1)c1ccccc1	none
